# According to PubChem BioAssay AID2540 (Sanford-Burnham Center for Chemical Genomics, 2010):
# The campaign covered roughly 330,000 compounds. About 4,100 (1.2%) were called active. The entries come from a sample that favours actives as a whole. A number with no mark means an inactive call. Cut-off read from the data, not from the text of the source: active = inhibition above about 50%; inactive = the rest.
# Biological target: Sentrin-specific protease 8 (Homo sapiens) (UniProt Q96LD8)
# Assay: SENP8 protease inhibitors, primary screen, biochemical, luminescence (AID 2540)
# Conditions: purified SENP8, Z-RLRGG-aminoluciferin cleavage, at 10 µM, hits give high values
# Sequence of Sentrin-specific protease 8 (Homo sapiens) (Q96LD8 whole entry, looked up): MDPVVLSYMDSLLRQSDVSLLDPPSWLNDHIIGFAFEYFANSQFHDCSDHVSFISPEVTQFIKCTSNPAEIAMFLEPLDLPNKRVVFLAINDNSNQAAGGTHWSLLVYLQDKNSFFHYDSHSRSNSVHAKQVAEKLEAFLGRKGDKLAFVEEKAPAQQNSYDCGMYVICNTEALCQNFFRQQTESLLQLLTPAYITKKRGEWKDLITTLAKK
row,Structure (SMILES),inhibition
1,COC(=O)C1=C(N)Oc2cc(C)[nH]c(=O)c2C1c1ccc(Cl)cc1 (stereo not drawn),3.38%
2,CCN(CC)CCOc1ccc2c(c1)C(=NNC(=O)c1ccccn1)c1cc(OCCN(CC)CC)ccc1-2,-1.52%
3,Cc1cccc(Nc2nc(-c3ccccc3)cs2)n1,81.3% (active)
4,NC(=O)c1ccc(Nc2ccc3nonc3c2[N+](=O)[O-])cc1,2.67%
5,Clc1ccc2c(c1)C1=C(C(c3ccncc3)O2)C(c2ccc(Br)cc2)n2ncnc2N1 (stereo not drawn),-1.86%
6,Fc1ccc2nc(N3CCCCC3)sc2c1,72.2% (active)
7,O=c1[nH]cnc(O)c1C(c1ccc(F)cc1)c1c(O)nc[nH]c1=O,-12.7%
8,COc1ccc([N+](=O)[O-])cc1NC(=O)C(C)OC(=O)C1c2ccccc2Oc2ccccc21 (stereo not drawn),-5.39%
9,CCOC(=O)C(C)n1cnc2c(nnn2-c2cccc(OC)c2)c1=O (stereo not drawn),-4.12%
10,Cc1ccc(-c2nc3ccccc3[nH]2)cc1N,87.1% (active)
11,O=C(NCCc1cccc(F)c1)C1CCCN(c2nc3ccccc3s2)C1 (stereo not drawn),12.2%
12,CCCc1ccc(OCCNC(=O)c2ccco2)cc1,2.92%
13,C=CCn1c(C)cc(C2=NNC(=NCC)SC2)c1C,91.5% (active)
14,COc1ccc(CNC(=O)COc2ccccc2C(=O)c2cnn(-c3ccccc3)c2)cc1OC,55.6% (active)
15,Cc1ccc(/C=C2/SC(=S)N(CCC(=O)NCCCN3CCOCC3)C2=O)cc1,-1.52%
16,O=C(Nc1nnc(C2COc3ccccc3O2)o1)c1ccc(F)cc1 (stereo not drawn),-17.2%
17,CC(NC(=O)Nc1ccccc1)C(c1cccs1)N1CCN(c2ccccc2)CC1 (stereo not drawn),-7.79%
18,COc1cccc(NC(=O)COC(=O)/C=C/c2ccco2)c1,-1.22%
19,CCC(C)c1ccc(NC(=S)N2CCCC2)cc1 (stereo not drawn),-3.49%
20,COc1cc(C#Cc2ccc3cc(CCCO)oc(=O)c3c2)cc(OC)c1,69.6% (active)
21,CCCOC(=O)c1c(NC(=O)c2cnn3c2NC(c2ccccc2)CC3C(F)(F)F)sc2c1CCCC2 (stereo not drawn),-1.5%

row,Structure (SMILES),inhibition
1,COc1cc(NC(=O)c2ccc3c(c2)OCO3)ccc1NC(=O)c1cccs1,-17.4%
2,Cc1nnc2n1N=C(c1ccccc1)CS2,1.54%
3,COc1ccc(C(=O)OCC(=O)c2cc(C)n(CC3CCCO3)c2C)cc1[N+](=O)[O-] (stereo not drawn),-17.7%
4,O=C(CCc1ccccc1)Nc1ccc(NC(=O)C2CC2)nc1,-0.592%
5,Cc1sc(NC(=S)NC(=O)c2cccs2)nc1-c1ccc(CC(C)C)cc1,13.2%
6,O=C(CSc1nccc(=O)[nH]1)Nc1ccc(N2CCOCC2)c(Cl)c1,2.95%
7,COc1cccc(NC(=O)c2ccc3c(SCC(=O)O)c4c(nc3c2)CCCC4)c1,-3.32%
8,O=C(CCCCO)c1ccc(O)c(Cl)c1,-4.6%
9,O=c1[nH]c(CCl)nc2cc(-c3ccc(Cl)cc3)sc12,90.6% (active)
10,Cc1ccc(C(=O)O/N=C(\N)c2ccccn2)cc1Cl,78% (active)
11,O=C(N/N=C/c1ccc(OC(=O)c2ccccc2Cl)cc1)c1ccc(O)cc1,1.64%
12,CSc1cccc(NC(=O)CSc2ccccc2)c1,-14.5%
13,Cc1nn(CC(=O)Nc2ccc(C#N)cc2)c(C)c1[N+](=O)[O-],-9.74%
14,O=C(Nc1ccccc1C(=O)NCC1CCCO1)c1ccccc1F (stereo not drawn),-12.9%
15,COC(C/C=C/C(=O)[C@@H](C)OCc1ccccc1)OC,-1.1%
16,Cc1ccccc1Nc1nc(-c2cccnc2)cs1,44%
17,CCc1ccc(-c2cc(C(=O)NCc3ccco3)c3ccccc3n2)s1,-4.94%
18,O=C(O)Cc1ccc(NC(=O)Nc2cccc3ccccc23)cc1,-11%
19,O=C(COC(=O)c1ccccn1)NNC(=O)c1ccc([N+](=O)[O-])cc1,-16.2%
20,O=S1(=O)CC/C(=N\Nc2ccc(F)cc2)c2ccsc21,-11.5%
21,Cc1cc(C)nc(NC(=O)c2cccc([N+](=O)[O-])c2)c1,-2.37%

row,Structure (SMILES),inhibition
1,CCC(=O)Nc1ccc2nn(-c3ccc(F)cc3)nc2c1,63.6% (active)
2,Cc1cc(C)cc(-c2nnc(SCC(=O)NC3CC3)o2)c1,-2.18%
3,CC(=O)NCCC(=O)Nc1nc(-c2ccc3c(c2)OCCO3)cs1,-10.2%
4,COc1cc(NC(=S)NCCSc2ccc(C)cc2)cc(OC)c1,-1.13%
5,O=C(NN=Cc1ccc(N2CCOCC2)cc1)c1cc2ccccc2cc1O,-1.63%
6,O=C(Nc1ccccc1)c1cc2ccccc2[nH]1,72% (active)
7,O=C(COC(=O)c1ccc(O)cc1O)NNC(=O)c1cccs1,-4.38%
8,COCC(C)n1c(C)cc(C(=O)COc2ccc(C)nc2[N+](=O)[O-])c1C (stereo not drawn),4.55%
9,O=C1CCC(C(=O)N2CCN(c3ccccc3Cl)CC2)CN1CC1CCCCC1 (stereo not drawn),-2.96%
10,COc1cc(C2C(C(=O)c3cccs3)=C(O)C(=O)N2CCN2CCOCC2)ccc1OCCC(C)C (stereo not drawn),-3.6%
11,COc1ccc(NC(=O)Nc2cccc3cccnc23)cc1,81% (active)
12,CCCCCc1ccc(-c2cn(Cc3ccc4ccccc4c3)nn2)cc1,-9.63%
13,CCOC(=O)c1ccc(NC(=O)c2c(NCc3ccccc3)[nH]c(=O)[nH]c2=O)cc1,0.312%
14,O=C1C2CCCN2C(=O)N1CCCCN1CCN(c2cccc(C(F)(F)F)c2)CC1 (stereo not drawn),11.4%
15,O=c1c2ccccc2ncn1/N=C/c1ccccc1,80.9% (active)
16,CC(C)C(=O)Nc1cccc(C(=O)Nc2ccc3c(c2)OCO3)c1,1.49%
17,O=C(COC(=O)c1cccnc1Cl)Nc1ccc(S(=O)(=O)N2CCOCC2)cc1,-1.74%
18,CSc1ccc(/C=N\NC(=O)CC(=O)NC(C)C)cc1,5.31%
19,O=C(Nc1ccc(Cl)cn1)c1cnn2cccnc12,-0.161%
20,C/C(=N/OC(=O)c1cccc(C(F)(F)F)c1)c1cnccn1,-12.8%
21,Cc1onc(C(=O)Nc2ccc3c(c2)OCO3)c1[N+](=O)[O-],-9.15%
